# NPC1 prom act = NPC1 promoter activation. Huh7 NPC1 promoter luciferase reporter, 24 h. Potency, µM (doses to about 9.22 µM), for inactives: at the top dose activation, hits mostly activators. AID 485313. hit rate 2.4% among 320,000; also: % of control where 0% means no effect; nearly all actives have a fitted effect of over 60% in size
#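 Luciferase expression driven by the NPC1 promoter was measured in stably transfected Huh7 cells after a 24 h compound incubation, using a luciferase reagent and a luminescence read.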
# FLuc counter = inhibits or activates purified firefly luciferase, miR-21 counter-screen; purified FLuc, Km substrates, luminescence inhibition; hit rate 6.9% among 360,000; P08659; Potency, µM (top dose mostly 57.5 µM), inactives show top-dose activity change, negative = inhibition, most hits filed as inhibitors; AID 588342;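 also: plate controls were vehicle for no effect and reference inhibitor for full effect; nearly all actives have a fitted effect of over 55% in size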
# Target sequence (P08659 whole entry, looked up): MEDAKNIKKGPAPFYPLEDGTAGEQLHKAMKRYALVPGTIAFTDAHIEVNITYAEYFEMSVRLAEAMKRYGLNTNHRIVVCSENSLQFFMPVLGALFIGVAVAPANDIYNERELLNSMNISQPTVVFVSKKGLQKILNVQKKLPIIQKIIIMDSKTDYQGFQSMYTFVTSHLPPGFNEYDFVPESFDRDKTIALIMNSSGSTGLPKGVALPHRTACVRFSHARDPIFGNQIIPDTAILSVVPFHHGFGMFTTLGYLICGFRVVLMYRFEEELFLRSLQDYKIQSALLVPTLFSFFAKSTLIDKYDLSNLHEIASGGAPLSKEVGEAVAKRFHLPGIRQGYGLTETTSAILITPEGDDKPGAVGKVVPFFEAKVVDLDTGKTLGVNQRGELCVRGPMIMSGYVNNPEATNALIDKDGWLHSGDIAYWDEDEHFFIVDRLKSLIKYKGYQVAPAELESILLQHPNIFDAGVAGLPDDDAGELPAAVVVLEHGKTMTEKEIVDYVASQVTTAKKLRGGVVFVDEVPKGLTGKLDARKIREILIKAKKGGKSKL
#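 Purified P. pyralis luciferase, 10 nM final, with Km-level 10 uM D-luciferin and 10 uM ATP in 50 mM Tris acetate pH 7.5, 10 mM Mg acetate, 0.01% Tween-20, 0.05% BSA; 6-point qHTS titration about 60 µM downward; luminescence read.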
# ELG1 DNA repair = blocks ELG1-dependent DNA repair in HEK293T cells; HEK293T ELG1-luciferase reporter, luminescence, 16 h; DNA damage induced by 5-fluorouridine; Potency, µM (titrated, usually from 46.1 µM), for the others: top-dose activity change, negative = inhibition, most hits filed as inhibitors; hit rate 2.3% among 330,000; also: % is scaled to controls: 0 for no effect and ±100 for the full control effect; nearly all actives have a fitted effect of over 55% in size
#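 In this reporter screen, reduction of luminescence relative to DMSO vehicle indicated activity. Compounds and 5-fluorouridine were added together to 2,000 cells per well, incubated for 16 hr at 37 °C, then developed with ONE-Glo.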
# ELG1 genotox = genotoxicity induction in ELG1-luciferase HEK293T cells. HEK293T ELG1-luciferase reporter, luminescence, 16 h. Potency, µM (highest dose often 46 µM), inactives show top-dose activity change, positive = activation, actives largely listed as activators. hit rate 1.3% among 330,000. AID 504466; also: % of control where 0% means no effect; nearly all actives have a fitted effect of over 60% in size
#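 Quantitative HTS format in 1536-well plates. HEK293T ELG1-luciferase reporter cells receive test compound and are incubated 16 hr at 37 °C, 5% CO2; ONE-Glo added, 30 min room temperature, then luminescence read.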
# Rab9 promoter act = activators of Rab9 promoter; Huh7 Rab9 promoter-luciferase reporter, luminescence, 24 h; Potency, µM (top dose mostly 9.22 µM), without a hit: at the highest dose activation, negative = inhibition, usual class: activators; hit rate 2.8% among 320,000; also: % of control where 0% means no effect; nearly all actives have a fitted effect of over 60% in size
#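 Quantitative HTS format; Huh7 Rab9-luciferase reporter cells (1500/well) receive compound 2 h post-plating, incubate 24 h at 37 °C, then get luciferase reagent for 10 min before luminescence reading.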
# SMN2 splice up = increases expression of the SMN2 splice variant | HEK293 SMN2-luciferase splicing reporter, luminescence, 30-36 h | Potency, µM (titrated, usually from 46.1 µM), for inactives: top-dose activity change, positive = activation, usual class: activators | hit rate 2.8% among 210,000 | AID 1458; also: % of control where 0% means no effect; nearly all actives have a fitted effect of over 55% in size
#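 qHTS luciferase splicing reporter: luminescence rises when SMN2 exon 7 is included in transfected HEK293 cells. Compound exposure lasted 30-36 h at 37C, with 4.5 mM final sodium butyrate as control, followed by a ONE-Glo read.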
# * hit, by the source's call; u = inconclusive; x = no result given; [ ] = another dose, or the depositor's remark. In the library only some 9.2% were active in any assay of this set; here they are far more common. Calls follow the shape of the dose curve; as a rule, active = well fitted curve in the direction sought with a large enough effect; inconclusive = small, poorly fitted or top-dose-only effect, or another doubt; inactive = no such curve, though single readings can be large; an effect the other way counts as inactive or inconclusive. Potency is read from the fitted curve at half-maximal effect.
SMILES,NPC1 prom act,FLuc counter,ELG1 DNA repair,ELG1 genotox,Rab9 promoter act,SMN2 splice up
Cc1ccc(C(=O)O)cc1Nc1nc2ccccc2n2nnnc12,x,17µM*,x,x,x,u
CC(C)c1ccc(OCc2nnc(SCC(=O)N3CCCCC3)o2)cc1,-5%,u,16%,-11%,4%,x
Nc1cc(-c2ccc(Br)cc2)[nH]n1,18%,u,13µM*,-2%,16%,-2%
CC(=O)c1cccc(NC(=O)c2ccc3c(Cl)c4c(nc3c2)CCCC4)c1,5%,u,11%,0%,13%,-5%
CC(C)N(CCNC(=O)c1ccc(OCC2CCCO2)cc1)C(C)C (stereo unspecified),-2%,-1%,-8%,0%,-1%,x
O=C(CCC1N=C2c3ccccc3N=C(SCc3ccc(F)cc3)N2C1=O)NCc1ccc(F)cc1 (stereo unspecified),x,1%,x,x,x,x
CCN(CC)c1ccc(C(=O)OCC(=O)NC(C)(C)C)cc1,-5%,-9%,-23%,-5%,-1%,x
CCOC(=O)c1c(C)[nH]c(C)c1S(=O)(=O)N(C)CC(=O)Nc1cccc(C)n1,10%,-3%,0%,4%,2%,x
Cc1ccc(NC(=O)COC(=O)c2ccc(NC(=O)CC#N)cc2)cc1S(=O)(=O)N1CCOCC1,x,x,-27%,1%,x,x
O=C(NCCc1ccccc1)c1ccc2nc(-c3ccco3)c(-c3ccco3)nc2c1,0%,21µM*,u,-4%,7%,-2%
Cc1ccc(N(C)S(=O)(=O)c2cccc(C(=O)Nc3ccc(N4CCOCC4)cc3)c2)cc1,-8%,-11%,16µM*,-3%,-11%,x
Cc1c(NC(=O)c2cccc(NC(=O)Cc3ccccc3F)c2)c(=O)n(-c2ccccc2)n1C,1%,-2%,u,1%,2%,x
CC(C)C(=O)N1CCN(c2ccccc2NC(=O)COc2ccc(C3CCCCC3)cc2)CC1,-3%,2%,21µM*,-13%,0%,x
Cc1cc(Cl)ccc1C(=O)C1CCCN(C(=O)/C=C/c2cnn(C)c2)C1 (stereo unspecified),-2%,3%,-3%,-2%,-5%,x
Cc1ccc(NC(=O)Cc2ncon2)cc1Cl,8%,15µM*,u,5%,17%,x
O=C(Nc1ccc2nc(-c3ccco3)c(-c3ccco3)nc2c1)NC1CC1,18%,6µM*,u,0%,28%,-19%
Cc1csc(=NC(=O)c2ccccc2)n1C,3.2µM*,13µM*,u,21µM*,2.5µM*,11µM*
O=S(=O)(c1ccc2c(c1)OCCO2)N1CCC(c2nc3ccccc3[nH]2)CC1,-2%,3%,u,-20%,-2%,-24%
C/C(=N\NC(N)=O)c1c(F)cccc1F,2%,2%,u,1%,-2%,x
O=C(Nc1ccc(Br)cc1)c1ccc2c(c1)OCO2,1µM*,2.1µM*,u,8.2µM*,0.71µM*,x
Cc1ccc(C(=O)NC(=S)NNC(=O)c2ccccc2O)cc1,1%,u,31%,9%,2%,x
O=C(c1cc(COc2ccc3c(c2)CCCC3)on1)N1CCCC1,2.8µM*,11µM*,u,18µM*,4µM*,x
CC(C)Nc1nc2nonc2nc1Nc1ccccc1,2%,2%,16µM*,-8%,-8%,x
COc1cc(OC)cc(C(=O)NC(C(=O)Nc2ccc3c(c2)CCC3)C(C)C)c1 (stereo unspecified),0%,10%,7.3µM*,-3%,-4%,x
Cn1c(SCc2cccc(F)c2)nc2c([nH]c3ccccc32)c1=O,x,-3%,x,x,x,x
SMILES,NPC1 prom act,FLuc counter,ELG1 DNA repair,ELG1 genotox,Rab9 promoter act,SMN2 splice up
O=c1/c(=C\c2cc([N+](=O)[O-])cc([N+](=O)[O-])c2O)sc2nc3ccccc3n12,-3%,9.5µM*,-16%,6%,11%,-3%
CC(C)(C)c1ccc(-c2nnc(SCc3ccc(Cl)cc3)n2-c2cccc(C(F)(F)F)c2)cc1,x,x,x,x,x,-4%[9.22 µM]
CC(=O)OCC(=O)Nc1ccc([N+](=O)[O-])cc1Cl,0%,-1%,17%,-6%,-3%,-10%
Cc1cc(N2CCOCC2)nc2ccc(NC(=O)CCC(=O)N3CCN(c4ccc(F)cc4)CC3)cc12,25%,19µM*,u,-2%,u,x
COc1ccc(-n2nc(C(=O)NCC(=O)NCc3ccc(F)cc3)c3ccccc3c2=O)cc1OC,-3%,-2%,-16%,24%,1%,x
CCC(C)N(C)C(=O)c1cc2ccccc2c(-c2ccccc2Cl)n1 (stereo unspecified),-5%[46.1 µM],3%,-1%,-2%,-6%[46.1 µM],-12%
COc1ccc(-c2noc(-c3ccc(Br)o3)n2)cc1,3.2µM*,2.4µM*,u,u,2µM*,x
O=c1oc(-c2ccccc2)nc2sc3c(c12)CCC3,-1%,2.4µM*,u,0%,10%,u
CCN(CC)C(=O)n1c(Cc2ccccc2)nc2ccccc21,-3%,-1%,-13%,-5%,0%,x
CCN(CC)CCOC(=O)c1cc(Cl)c(N)cc1OC,-9%[46.1 µM],2%,6%,-5%,-5%[46.1 µM],u
O=C(CCCN1C(=O)/C(=C\c2ccccc2)SC1=S)N1CCOCC1,x,x,18µM*,-2%,x,x
Cc1ccc(C(=O)NCCc2ccncc2)cc1,u,21µM*,u,u,u,u
Cc1ncc(CO)c(/C=N/Nc2cccc(Cl)n2)c1O,-1%,u,u,-4%,10%,x
Cc1cccc(-c2nc3scc(CCNS(=O)(=O)c4c(C)noc4C)n3n2)c1,x,-5%,x,x,x,x
CC[C@H]1OC(=O)[C@H](C)[C@@H](O[C@H]2C[C@@](C)(OC)[C@@H](O)[C@H](C)O2)[C@H](C)[C@@H](O[C@@H]2O[C@H](C)C[C@H](N(C)C)[C@H]2O)[C@](C)(O)C[C@@H](C)C(=NOCOCCOC)[C@H](C)[C@@H](O)[C@]1(C)O,-2%,-1%,3%,1%,-7%,x
O=C(COC(=O)c1cccnc1)c1ccc(Cl)cc1,-5%,11µM*,10%,-5%,-2%,-20%
O=C1CCC(=O)N1CCCCCc1nc(-c2ccccc2)no1,18%,u,u,21µM*,u,-4%
O=C1NC2(CCCCC2)C(=O)N1Cc1cccc(C(F)(F)F)c1,-7%,-3%,9.2µM*,-7%,1%,-30%
CC(C)NC(=O)c1c(CSc2ccccc2)noc1C(=O)NCc1ccccc1,-2%,-1%,u,-5%,-9%,x
O=S(=O)(c1ccc2c(c1)OCCO2)N1CCC(c2nc3ccc(Cl)cc3[nH]2)CC1,0%,3%,18µM*,-20%,1%,x
CC(C)(C)NC(=O)c1sccc1C(=O)O,0%,15µM*,u,2%,-1%,-14%
COc1ccc(CNC(=O)c2ccc3c(c2)N(Cc2ccccc2F)C(=O)c2ccccc2S3=O)cc1 (stereo unspecified),x,2%,x,x,x,-26%
Cc1ccc(Cl)cc1N1CCN(C(=O)CN2C(=O)c3cccc4cccc2c34)CC1,-8%,7%,21µM*,-13%,-5%,-28%
CN=C1S/C(=C\c2ccc(N3CCOCC3)cc2C)C(=O)N1C,11%,u,8.2µM*,1%,1%,-29%
